High-throughput results from PubChem.
Six1-Eya2 inh: inhibitors of human Six1/Eya2 interaction; 360,000 compounds, 0.56% hits; AID 651725; Q15475+O00167; activity change, % (concentration not given with the values); AlphaScreen GST-Six1/His-Eya2 binding, biochemical; hits give low values
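Six1/Eya2 binding was read as AlphaScreen signal after compounds were pinned into GST-Six1 plus His-tagged Eya2 (5X stock 250/500 nM) in pH 8.0 Tris/NaCl/TCEP buffer, beads added, then incubated 1 h, 37 C, dark.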
hERG WT inh: inhibitors of human wildtype KCNH2 potassium channel | AID 720551 | activity change, % at 1.84 µM | U2OS, BacMam KCNH2, thallium flux FluxOr; hits give low values | Q12809 | 340,000 compounds, 0.37% hits;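 active means maximum activity change below -70%; inconclusive means maximum activity change between -70% and -50%; inactive means maximum activity change above -50%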
Target sequence (Q12809 whole entry, looked up): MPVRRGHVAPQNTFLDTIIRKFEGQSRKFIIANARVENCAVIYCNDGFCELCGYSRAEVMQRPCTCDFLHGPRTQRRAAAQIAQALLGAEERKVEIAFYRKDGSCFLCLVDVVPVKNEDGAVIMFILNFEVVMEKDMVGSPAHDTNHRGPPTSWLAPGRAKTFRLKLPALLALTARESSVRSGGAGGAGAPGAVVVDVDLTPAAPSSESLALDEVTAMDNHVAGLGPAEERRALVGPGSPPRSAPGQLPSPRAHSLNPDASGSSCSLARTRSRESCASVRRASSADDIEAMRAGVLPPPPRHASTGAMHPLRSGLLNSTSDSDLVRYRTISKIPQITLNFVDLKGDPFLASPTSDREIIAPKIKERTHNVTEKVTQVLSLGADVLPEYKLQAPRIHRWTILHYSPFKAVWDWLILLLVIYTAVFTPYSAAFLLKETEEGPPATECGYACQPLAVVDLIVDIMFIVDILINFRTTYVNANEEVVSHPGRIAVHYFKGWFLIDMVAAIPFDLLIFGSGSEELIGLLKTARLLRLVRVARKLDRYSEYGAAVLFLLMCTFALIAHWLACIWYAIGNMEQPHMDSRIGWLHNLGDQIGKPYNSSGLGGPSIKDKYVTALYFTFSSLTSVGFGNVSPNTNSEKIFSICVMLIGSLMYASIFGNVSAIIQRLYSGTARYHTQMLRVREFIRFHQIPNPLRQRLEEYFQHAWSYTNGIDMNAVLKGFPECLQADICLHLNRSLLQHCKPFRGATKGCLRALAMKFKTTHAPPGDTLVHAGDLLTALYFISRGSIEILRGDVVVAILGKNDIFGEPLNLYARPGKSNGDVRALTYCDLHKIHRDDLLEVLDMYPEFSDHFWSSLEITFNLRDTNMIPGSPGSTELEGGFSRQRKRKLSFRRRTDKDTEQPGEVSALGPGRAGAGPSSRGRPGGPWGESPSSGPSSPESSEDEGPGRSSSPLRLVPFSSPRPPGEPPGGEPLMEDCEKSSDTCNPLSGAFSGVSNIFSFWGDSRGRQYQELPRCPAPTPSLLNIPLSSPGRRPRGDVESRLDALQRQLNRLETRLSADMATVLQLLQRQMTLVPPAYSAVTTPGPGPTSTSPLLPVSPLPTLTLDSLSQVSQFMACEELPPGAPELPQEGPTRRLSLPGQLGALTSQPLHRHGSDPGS
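U2OS cells were transduced with wild-type KCNH2 virus (2.03 x 10^8 / mL) for 4 h at room temperature, then cultured overnight at 37 C. Thallium flux was read with FluxOr dye. Rate constants were normalized to DMSO controls.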
CtBP-E1A blk: CtBP/E1A binding inhibition; AlphaScreen GST-E1A/His-CtBP binding, 1536-well; hits give low values; AID 651724; activity change, % (no concentration beside the values); 340,000 compounds, 0.49% hits
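Steps: dispense buffer (Tris pH 8.0, NaCl 300 mM, TCEP 1 mM, BSA, Tween 20); add 5X protein mix (GST-E1A, His-CtBP, 125 nM each); pin 23 nL compound; 2 h at 37 °C, dark; add 5X beads (50 ug/mL); 1 h; read.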
KCNH2 3.1 block: blocks the human KCNH2 3.1 channel isoform; U2OS KCNH2 3.1, thallium flux FluxOr; hits give low values; activity change, % (tested at about 1.8 µM); 340,000 compounds, 0.95% hits;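 active means maximum activity change below -70%; inconclusive means maximum activity change from -70% to -50%; inactive means maximum activity change above -50%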;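 further: thallium influx rate constant from kinetic fluorescence after stimulation buffer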
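Thallium flux read-out: FluxOr dye with Red40 quencher in HBSS/HEPES, 45 min at RT. Rate constants from kinetic reads were normalized to positive and negative DMSO controls. Cells: U2OS virally expressing the 3.1 isoform.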
KDM4E inh: JMJD2E (human) inhibition | 230,000 compounds, 1.6% hits | B2RXH2 | Potency, µM (highest dose often 57.1 µM), inactives show at the top dose activity change, negative = inhibition, usual class: inhibitors | JMJD2E catalytic domain, FDH-coupled NADH fluorescence (FDH is formaldehyde dehydrogenase) | AID 2147; active means well fitted inhibition curve with a large enough effect, not every such curve was filed as active; inconclusive means small, poorly fitted or top-dose-only effect, or another doubt; inactive means no such curve, though single readings can be large or run the other way;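 further: potency means the concentration at half of the fitted maximal effect; 0% = wells with enzyme and -100% = buffer wells without enzyme; nearly all actives have a fitted effect of over 50% in size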
* hit, by the source's call; i = inactive; u = inconclusive; x = no result given; ! = not confirmed by another sample. Only some compounds are listed: those with a hit (about 2% of all), similar ones and a draw of the others. Unless noted, no stated cut-off is given here; in the data, active means activity change below about -65%; inconclusive means mostly about -30% to -63%; inactive means weaker than that. Unless noted, on the % scale 0 is the no-effect control and ±100 the full control effect.

SMILES	Six1-Eya2 inh	hERG WT inh	CtBP-E1A blk	KCNH2 3.1 block	KDM4E inh
C/C(=N\NC(=O)c1nnn(-c2nonc2N)c1CN(C)C)c1ccco1	0	4	-6	-27	x
O=C(NCc1ccc(OC(F)(F)F)cc1)C1CC2Cn3c(nc4ccccc43)C2N1Cc1ccccc1 (stereo unspecified)	-2	-76*	6	-98*	x
O=C(COc1ccccc1)Nc1cccc2nsnc12	31	-21	37	-29	u
COc1cc(CNCCc2ccc(S(N)(=O)=O)cc2)ccc1OCc1ccc(Cl)cc1	-6	-31	-13	-109*	0%
O=[N+]([O-])c1ccc(S(=O)(=O)N(CC(O)CN2CCCCC2)c2ccccc2)cc1 (stereo unspecified)	-2	14	-18	-15	x
CCC(=O)NC(c1ccc(OC)cc1)c1cc(Cl)c2cccnc2c1O (stereo unspecified)	u	1	u	-31	-2%
O=C(NNC(=O)C1[C@H]2CCCC[C@@H]12)NC1CCCCC1 (stereo partly specified)	4	x	x	-76*	-14%
COc1cccc(C(=O)NC2CC3CCCC(C2)N3Cc2ccc(C)cc2)c1 (stereo unspecified)	3	7	x	-71*	x
Oc1ccccc1C=NNC(=S)Nc1ccc(F)cc1	-76*	-3	-92*	-22	x
O=C1c2ccccc2S(=O)(=O)c2cc(C(=O)N3CCN(c4ccccc4)CC3)ccc21	-27	-16	-19	-3	x
O=C(N/N=C/c1cccc([N+](=O)[O-])c1)c1ccc2c(c1)OCCO2	-5	0	-1	1	-10%
CC(C)c1ccc(S(=O)(=O)/N=C2/C=C(Sc3ncn[nH]3)C(=O)c3ccccc32)cc1	3	-10	-12	-1	1%
O=C(CCCn1cnc([N+](=O)[O-])n1)Nc1cc(Cl)ccc1O	-23	-3	-17	4	7%
NC(=S)NNC(=O)Nc1cccc(Cl)c1	10	15	14	11	-2%
Cc1cccc(CSCC(=O)N2CCN(S(=O)(=O)c3ccccc3C#N)CC2)c1	3	-238*	2	8	x
O=C1C=C(O)c2c(O)cccc2C1=O	x	x	x	x	6.3µM*
O=C(Nc1ccccc1N1CCN(C(=O)c2ccc(Cl)cc2)CC1)c1cc(Br)ccc1Cl	-8	-121*	-12	-101*	u
COC(=O)N1[C@H](C)C=C[C@]1(Cc1ccccc1)C(=O)NCc1ccc(N(C)C)cc1	x	x	x	x	18µM*
Cc1ccc(NC(=O)CSc2nnc(COc3ccc(C#N)cc3)n2-c2ccccc2)cc1C	2	-13	-2	-71*	3%
COc1ccc(C(=O)COC(=O)c2ccc(N(C)C)cc2)cc1	0	6	7	-22	-24%
CCOC(=O)C1(CCc2ccccc2)CCN(C2Cc3ccccc3C2)CC1	2	u	-1	-79*	-15%
CCNC(=S)NNC(=O)c1nn(C)c(C)c1Cl	-5	5	x	-1	-26%
Cc1ccccc1OCc1n(CC(=O)OC2CC(C)CCC2C(C)C)c2ccccc2[n+]1C (stereo unspecified)	0	-82*!	-6	-10	-5%
Cc1ccc(C)c(NC(=S)N(CCN(C)C)C(C)c2ccccn2)c1 (stereo unspecified)	-70*	4	-65*	5	-22%
COc1cc(NS(=O)(=O)c2ccc(C)cc2)c2ncccc2c1	-72*	-2	-79*	-15	6%
SMILES	Six1-Eya2 inh	hERG WT inh	CtBP-E1A blk	KCNH2 3.1 block	KDM4E inh
COc1ccc(-c2nn(-c3ccccc3)cc2/C=C2/SC(=S)N(CCC(=O)O)C2=O)cc1	-16	3	-8	7	x
Cc1ccc(CNC(=O)C2CC(c3ccccc3C(F)(F)F)=NO2)cc1 (stereo unspecified)	0	1	5	-158*	1%
Oc1ccc(N=Nc2c(O)ccc3ccccc23)cc1	-70*	-7	-75*	12	-16%
Cc1ccc(C(=O)N/N=C/c2ccc(-c3cccc(Cl)c3)o2)cn1	-27	-6	-1	-3	-17%
COc1ccccc1NC(=O)CN1C(=O)COc2ccc(S(=O)(=O)N3CCOCC3)cc21	6	-4	-3	8	x
CCOC(=O)/C=C/C(=O)OCC(=O)Nc1ccc(Cl)cn1	9	-5	6	3	11%
NC(=O)N/N=C/c1ccc(-n2nncc2-c2ccc(Cl)cc2)cc1	3	3	23	-15	x
Cc1nc(N/N=C/c2ccc(O)cc2)c2cnn(-c3ccccc3)c2n1	u	-2	-76*	-13	u
CC(=O)c1cccc(N(C(=O)c2ccco2)C(C(=O)NC2CCCC2)c2ccc(N3CCOCC3)cc2)c1 (stereo unspecified)	4	i	5	19	-5%
O=C(Cn1cnc([N+](=O)[O-])n1)N/N=C/c1cc(Cl)ccc1O	-92*	-2	-94*	-10	22µM*
CSc1nc(-c2cccs2)c(C#N)c(=O)[nH]1	-3	-133*	-2	-4	u
O=C(c1nc(SCc2ccc([N+](=O)[O-])cc2)n2ccccc12)C(F)(F)F	-2	20	-1	-71*	2%
CCCC(=O)NNc1c2ccccc2nc2ccccc12	-11	1	-13	-3	u
NC(=O)C1CCN(C(=O)c2ccc3c(c2)S(=O)(=O)c2ccccc2C3=O)CC1	4	8	0	-16	x
Cc1nnc(C)c2c(C)n(Cc3ccc4c(c3)OCO4)c(C)c12	-9	15	2	14	22µM*
Cn1nc(-c2ccccc2)c(C(=O)Nc2ccc(C(F)(F)F)cc2)c1Cl	2	-5	7	-73*	-1%
c1ccc2[nH]c(CCCc3nc4ccccc4[nH]3)nc2c1	-6	11	-12	-23	x
Cc1c(NC(=O)C2CCCNC2=O)c(=O)n(-c2ccccc2)n1C (stereo unspecified)	2	4	-1	6	-16%
O=C(Oc1c(Cl)cc(Cl)c2cccnc12)N1CCCCC1	1	-5	-1	3	-10%
COC(=O)[C@]12CCCCC=C1N(Cc1ccc3c(c1)OCO3)C(=O)[C@H](CC(=O)NCCc1ccccc1OC)C2	-15	x	-1	x	x
O=C(CSc1nnc(-c2ccccn2)n1-c1ccc(Cl)cc1)Nc1ccc2c(c1)OCO2	-12	10	-7	-73*	6%
O=C(c1ccc2c(c1)OCO2)C1CCCN(Cc2cccc(C(F)(F)F)c2)C1 (stereo unspecified)	-13	26	3	-10	x
O=S(=O)(Nc1cccc(S(=O)(=O)N2CCCC2)c1)c1ccc(F)cc1	5	-9	11	-26	x
O=C1Nc2cc(Cl)c(Cl)cc2N(O)N1c1ccc(Cl)c(Cl)c1	4	-19	8	-107*	4%
O=C(NCCc1nc2ccccc2[nH]1)/C(=C/c1ccco1)NC(=O)c1ccccc1Br	-6	-6	-6	-23	5%
CCOC(=O)C1(CCc2ccccc2)CCN(Cc2ccccn2)CC1	10	-26	0	-74*	2%
CN(C1=C(N2CCOCC2)C(=O)c2ccccc2C1=O)c1ccccc1	-82*	-3	u	5	-1%
Cc1ccc(NC(=O)c2c(C(=O)Nc3ccccc3)sc3nc(C)cc(=O)n23)cc1	-27	4	-1	-103*	-1%
